From PubChem BioAssay
Hits are enriched below; roughly 2.9% of the tested compounds scored in any of these assays.
D3 antag: qHTS of D3 Dopamine Receptor Antagonist: qHTS; AID 652054, 2013; max response, negative = inhibition, %; D3R cells, DiscoveRx beta-arrestin luminescence, antagonist mode; active compounds read low; actives 2.5% (n = 360,000); in the data active = max response below about -50%; inconclusive = no clear call, values can overlap the other calls; also: % is scaled to controls: 0 for no effect and ±100 for the full control effect
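Cells expressing the human receptor were seeded at 1500 cells/well, incubated overnight at 37 degrees C in 5% CO2, then exposed to library compounds with dopamine controls for 90 minutes at 37 degrees C before luminescent detection.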
D3 ag: qHTS of D3 Dopamine Receptor Agonist: qHTS | AID 652048, 2013 | D(3) dopamine receptor (Homo sapiens), P35462 | D3R DiscoveRx beta-arrestin cells, luminescence, 90 min | actives 0.58% (n = 410,000) | max activation, %; in the data active = max activation above about 30%; also: 0% is about no effect
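Agonist-mode cell screen: cells plated at 1500/well and incubated overnight at 37 °C, then exposed to library compounds for 90 min at 37 °C. Detection reagent was added for 30–60 min at room temperature, and luminescence was read.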
B2AR arrestin: qHTS assay of beta-arrestin-biased ligands of beta2-adrenergic receptor; actives 0.02% (n = 330,000); Potency, µM (top dose mostly 46.1 µM), for the others: at the highest dose activation, most hits filed as activators; beta-arrestin recruitment to beta2AR, cell-based reporter; Beta-2 adrenergic receptor (Homo sapiens), P07550; active = well fitted activation curve with a large enough effect; inconclusive = small, poorly fitted or top-dose-only effect;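 also: potency is read from the fitted curve at half-maximal effect; 0% = DMSO controls and full agonism = EC100 isoproterenol or metaproterenol; nearly all actives have a fitted effect of over 65% in size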
Target sequence (P07550 whole entry, looked up): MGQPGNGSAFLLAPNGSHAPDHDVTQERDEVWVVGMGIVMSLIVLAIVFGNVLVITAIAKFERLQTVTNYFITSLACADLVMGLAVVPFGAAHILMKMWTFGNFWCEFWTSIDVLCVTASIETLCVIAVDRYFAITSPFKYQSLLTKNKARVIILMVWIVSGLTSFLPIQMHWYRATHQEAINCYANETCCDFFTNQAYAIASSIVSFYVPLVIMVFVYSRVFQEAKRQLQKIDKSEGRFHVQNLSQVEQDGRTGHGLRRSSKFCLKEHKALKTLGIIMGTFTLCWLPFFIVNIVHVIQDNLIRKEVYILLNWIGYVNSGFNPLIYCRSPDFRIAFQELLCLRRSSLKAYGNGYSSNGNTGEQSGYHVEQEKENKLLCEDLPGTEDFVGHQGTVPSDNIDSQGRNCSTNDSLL
TSHR antag: Antagonists of the Thyroid Stimulating Hormone Receptor: HTS campaign. Thyrotropin receptor (Homo sapiens), P16473. TSHR-expressing cells, TSH-stimulated cAMP HTRF, 2 h; active compounds read low. activity change, negative = inhibition, % at 11.5 µM. actives 0.2% (n = 330,000). AID 504810, 2011;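 active = activity change below a set negative limit, meaning inhibition stronger than a set level, cut at about -70% in these data; inconclusive = activity change between two set negative limits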; also: % is scaled to controls: 0 for no effect and ±100 for the full control effect
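Freshly harvested TSHR cells receive pin-tooled compound, then EC80 TSH at 4nM final. After 2 hours at 37 deg C, antibody in lysis buffer and cAMP-d2 are added; 30 minutes at ambient temperature precede the HTRF read.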
Starred values were filed as active, the others as inactive; ? = inconclusive; nt = no result shown.

SMILES	D3 antag	D3 ag	B2AR arrestin	TSHR antag
CC(C)c1nc(SCC(=O)c2c[nH]c3ccccc23)n[nH]1	-60.6*	-41.0	-0.3%	20.7
c1ccc(-c2nnc(CN3CCN(c4ccccn4)CC3)o2)cc1	nt	97.8*	nt	nt
CC1=C(C#N)C(c2ccccc2O)C(C#N)=C(C)N1	3.3	-2.1	0.4%	7.0
COc1ccc(NC(=O)c2ccc3c(c2)nnn3C2CCCC2)cc1Cl	nt	0.3	nt	nt
COc1ccccc1S(=O)(=O)Cc1ccc(C(=O)NCCCN2CCN(c3ccc(F)cc3)CC2)o1	-77.1*	-6.3	-0.4%	-1.0
COc1ccc(OC)c(N2C(=O)CC(Cc3ccc(Cl)cc3)C2=O)c1 (centres undefined)	14.3	1.7	-0.1%	-3.0
COc1ccc(C(CNC(=O)CN(C)S(=O)(=O)c2ccc(C)cc2)N2CCCC2)cc1 (centres undefined)	-98.8*	-13.8	-0.6%	13.4
Cc1cc(C)n2c(Nc3c(C)cccc3C)c(-c3ccccn3)nc2n1	-69.7*	-12.0	nt	nt
O=C(NC1CC2CCC(C1)N2Cc1ccccc1)c1ccccc1Br (centres undefined)	-78.9*	-19.3	0.0%	17.6
Cc1cccc(C)c1-n1nnnc1C(c1ccnc2ccccc12)N1CCOCC1 (centres undefined)	3.4	0.7	nt	nt
Fc1ccc(CN2CCN3CCCC3C2C2CCCCC2)cc1F (centres undefined)	-78.4*	-13.0	0.2%	8.1
C[C@@]12C(C[C@H](O)[C@@]34C[C@@H](CCC13)[C@@H](CO)C4=O)[C@](C)(C(=O)O)CC[C@@H]2O (some centres undefined)	0.0	-9.1	nt	nt
CCOc1cccc(/C=N/N2C(C)CCCC2C)c1O (centres undefined)	24.9	3.7	-0.9%	9.8
C[C@@H]1CN([C@H](C)CO)C(=O)Cc2cc(NS(=O)(=O)c3ccc(F)cc3)ccc2O[C@H]1CN(C)Cc1ccc(C(=O)O)cc1	-5.3	6.0	0.0%	-4.6
COc1ccc(CN2C3CCCC2CC(NC(=O)/C=C/c2ccccc2)C3)cc1 (centres undefined)	-110.7*	-21.1	0.3%	29.6
O=C(c1ccccc1F)N1CCN(Cc2ccccc2F)CC1	-57.3*	-12.2	-0.1%	-11.7
O=C(C1CC2CCC1C2)N1CCN(Cc2ccc3c(c2)OCO3)CC1 (centres undefined)	-56.2*	-5.3	-0.3%	-0.1
COCCn1c(C)cc(C(=O)CSc2cc(C)c3ccccc3n2)c1C	7.1	5.2	3.2%	-5.3
COc1cccc(N2CC(C)Cn3c2nc2c3c(=O)n(CCN3CCOCC3)c(=O)n2C)c1 (centres undefined)	-64.0*	-5.1	-0.9%	-8.5
O=[N+]([O-])c1ccc(N2CCCCC2)s1	-22.5	-6.2	0.0%	3.3
Brc1ccccc1OCCCN1CCCCCC1	-82.0*	-24.3	0.4%	-2.8
O=C(c1cnc2c(c1)COc1ccccc1-2)c1ccccc1O	nt	10.7	nt	nt
Cc1cc(-c2onc(C)c2C(=O)N/N=C/c2ccccc2)no1	7.0	-1.0	0.4%	-1.0
COc1ccc(NC(=O)CNC(=O)c2nn(-c3ccc(OC)c(Cl)c3)c(=O)c3ccccc23)c(OC)c1	81.6	30.4*	-1.0%	6.5
O=C1N[C@H](Cc2ccccc2)COC(=O)[C@@H](Cc2ccc(F)cc2)C/C=C\C[C@H]1CC(=O)N(CCO)Cc1ccccc1	20.2	-14.3	-0.5%	-8.0
SMILES	D3 antag	D3 ag	B2AR arrestin	TSHR antag
Cc1ccc(CN2CCN(CC3CC4C=CC3C4)CC2)cc1 (centres undefined)	-59.9*	-16.9	-0.2%	10.5
COc1ccc(Cn2nnnc2C(C(C)C)N2CCN(c3ccccc3OC)CC2)cc1 (centres undefined)	-4.7	11.1	-0.1%	-86.0*
COCCOC(=O)C1=C(C)NC(=O)N(C(C)=O)C1c1ccc(Cl)cc1 (centres undefined)	-102.5*	-7.1	0.2%	9.7
CN(C)c1ccc(NC(=O)CSC2=Nc3ccccc3C3=NC(CCC(=O)NCc4cccs4)C(=O)N23)cc1 (centres undefined)	nt	-1.2	nt	nt
COc1ccc2c(c1)OC[C@H]1[C@H]2N2C(=O)c3cc(OC)ccc3NC(=O)[C@@]2(C)[C@H]1c1ccccc1	-52.4*	-2.7	8.6%	7.7
COc1ccc(C(C[N+](=O)[O-])c2c(-c3ccccc3)cc3ccccn23)cc1 (centres undefined)	-50.3*	-2.9	0.0%	-2.0
